Experimental data published in PubChem BioAssay (Tox21).
Several values for one entry are separate records, joined by “and”; a condition that tells them apart may be missing. Equal entries are not always repeated. Records with an inconclusive call do not appear. Some compounds were tested as several samples or in several runs, with calls that do not always agree. Activity calls are given as the source filed them. Unless noted, the call rests on the fitted dose curve; in most records, active means well fitted curve in the direction sought with a large enough effect in the repeat runs; inconclusive means weak or mixed curves; inactive means no such curve, though single readings can be large; an effect the other way counts as inactive or inconclusive.

Legend:
[1] = qHTS assay to identify small molecule agonists of the hypoxia (HIF-1) signaling pathway - cell viability counter screen (AID 1224844; calls by dose curve; further: nearly all actives have a fitted effect of over 50% in size; further: potency means the concentration at half of the fitted maximal effect)
How it was run: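 Cells (HRE-bla ME-180, 2,000 per well) sat 5 hrs at 37C, got compound for 17 hrs, were read for CCF4-AM FRET, and were finally lysed with CellTiter-Glo for a 30 min room-temperature luminescence read.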

[2] = qHTS assay to identify small molecule agonists of H2AX (AID 1224845; active means well fitted activation curve with a large enough effect in the signal ratio in the repeat runs, not every such curve was filed as active; the % refers to the signal ratio; further: potency means the concentration at half of the fitted maximal effect)
How it was run: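 Phospho-H2AX Ser139 measured by HTRF (ex 320 nm; em 665 and 620 nm) after 24 hr antibody incubation. Compounds, 15 concentrations, 0.76% DMSO, were applied to CHO-K1 cells for 3hr at 37C before lysis.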

[3] = qHTS assay to identify small molecule agonists of H2AX - cell viability counter screen (AID 1224847; calls by dose curve; further: nearly all actives have a fitted effect of over 30% in size; further: potency means the concentration at half of the fitted maximal effect)
How it was run: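 Cells plated first: CHO-K1, 1000 per well in 10% FBS medium, incubated overnight at 37C. Then 15-point compound titration added (final DMSO 0.76%) for 3 hr. Finally CellTiter-Glo added and luminescence read.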

[4] = qHTS assay to identify small molecule antagonists of the estrogen related receptor (ERR) signaling pathway from Tox21 library (AID 1224848); further: nearly all actives have a fitted effect of over 50% in size; further: potency means the concentration at half of the fitted maximal effect
How it was run: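 Antagonist-mode screen of the Tox21 10K library in an NTP-provided ERR reporter cell line; 18 h compound exposure at 37 C, luminescence measured with ONE-Glo.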

[5] = qHTS assay to identify small molecule agonists of the estrogen related receptor (ERR) signaling pathway from Tox21 library (AID 1224849; calls by dose curve; further: nearly all actives have a fitted effect of over 15% in size); conditions: ERR reporter cell line, ONE-Glo luciferase, 18 h
How it was run: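 Screening used an NTP-provided ERR luciferase cell line. Compounds in DMSO were added 6 h after seeding and left 18 h at 37 C before a 30 min ONE-Glo step and luminescence reading.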

[6] = qHTS RealTime-Glo MT Cell Viability Assay in HEK293 cells - 32 hour (AID 1224868); further: nearly all actives have a fitted effect of over 50% in size; further: potency means the concentration at half of the fitted maximal effect
How it was run: (§1)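 Viability tracked continuously by luminescence as live cells reduce a prosubstrate for NanoLuc; HEK293 cells preincubated 5 h, compound-treated at 37 C, and read at 0, 8, 16, 24, 32 and 40 h.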

[7] = A CellTox Green Cytotoxicity Assay to monitor cytotoxicity in HEK293 cells - 0 hour (AID 1224869); further: nearly all actives have a fitted effect of over 50% in size
How it was run: (§2)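 Fluorescence intensity, read at 0, 8, 16, 24, 32 and 40 h of compound treatment, reflected dye binding to DNA of dead HEK293 cells; compounds (23 nL, DMSO) were added 5 h after plating cells with reagent.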

[8] = qHTS RealTime-Glo MT Cell Viability Assay in HepG2 cells - 40 hour (AID 1224870); further: nearly all actives have a fitted effect of over 50% in size
How it was run: (§3)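 Real-time viability: cells seeded at 600 per well together with NanoLuc and cell-permeant prosubstrate, compounds added after 5 h incubation. Luminescence tracked at 0, 8, 16, 24, 32 and 40 h of exposure.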

[9] = A CellTox Green Cytotoxicity Assay to monitor cytotoxicity in HEK293 cells - 40 hour (AID 1224871); further: nearly all actives have a fitted effect of over 45% in size; further: potency means the concentration at half of the fitted maximal effect
How it was run: as §2

[10] = qHTS RealTime-Glo MT Cell Viability Assay in HepG2 cells - 8 hour (AID 1224873); further: nearly all actives have a fitted effect of over 55% in size; further: potency means the concentration at half of the fitted maximal effect
How it was run: as §3

[11] = qHTS RealTime-Glo MT Cell Viability Assay in HEK293 cells - 40 hour (AID 1224874); conditions: RealTime-Glo luminescence; max response: stronger effect = lower value; further: nearly all actives have a fitted effect of over 50% in size; further: potency means the concentration at half of the fitted maximal effect
How it was run: (§4)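 Viable HEK293 cells reduce a cell-permeant prosubstrate; the product diffuses out and is consumed by NanoLuc in the medium to give light. Compounds went in after a 5 h incubation and plates were read over the treatment course.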

[12] = A CellTox Green Cytotoxicity Assay to monitor cytotoxicity in HEK293 cells - 24 hour (AID 1224875); further: nearly all actives have a fitted effect of over 45% in size; further: potency means the concentration at half of the fitted maximal effect
How it was run: as §2

[13] = A CellTox Green Cytotoxicity Assay to monitor cytotoxicity in HepG2 cells - 16 hour (AID 1224876); further: nearly all actives have a fitted effect of over 45% in size; further: potency means the concentration at half of the fitted maximal effect
How it was run: (§5)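 Using 1536-well format, dye-containing HepG2 suspension was seeded, allowed 5 h at 37 C/5% CO2, dosed by pintool with compounds, positive and negative controls, and imaged for fluorescence across 40 h.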

[14] = A CellTox Green Cytotoxicity Assay to monitor cytotoxicity in HepG2 cells - 24 hour (AID 1224878); further: nearly all actives have a fitted effect of over 45% in size; further: potency means the concentration at half of the fitted maximal effect
How it was run: as §5

[15] = A CellTox Green Cytotoxicity Assay to monitor cytotoxicity in HepG2 cells - 40 hour (AID 1224879); further: nearly all actives have a fitted effect of over 40% in size; further: potency means the concentration at half of the fitted maximal effect
How it was run: as §5

[16] = qHTS RealTime-Glo MT Cell Viability Assay in HEK293 cells - 0 hour (AID 1224880)
How it was run: as §4

[17] = qHTS RealTime-Glo MT Cell Viability Assay in HepG2 cells - 24 hour (AID 1224867); further: nearly all actives have a fitted effect of over 50% in size; further: potency means the concentration at half of the fitted maximal effect
How it was run: (§6)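 Viability was tracked continuously by NanoLuc luminescence from prosubstrate reduced by living HepG2 cells, at successive time points over 40 h of compound exposure. Cells with reagent were preincubated 5 h at 37 °C before compound addition.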

[18] = qHTS RealTime-Glo MT Cell Viability Assay in HEK293 cells - 16 hour (AID 1224872); further: nearly all actives have a fitted effect of over 50% in size; further: potency means the concentration at half of the fitted maximal effect
How it was run: as §1

[19] = qHTS RealTime-Glo MT Cell Viability Assay in HepG2 cells - 32 hour (AID 1224877); further: nearly all actives have a fitted effect of over 55% in size; further: potency means the concentration at half of the fitted maximal effect
How it was run: as §6

[20] = qHTS assay to identify small molecule agonists of the hypoxia (HIF-1) signaling pathway (AID 1224846; active means well fitted activation curve with a large enough effect in the signal ratio in the repeat runs, not every such curve was filed as active; the % refers to the signal ratio)
How it was run: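 A low-serum medium (0.5% dialyzed FBS) holding 2,000 HRE-bla ME-180 cells per well is preincubated for 5 hrs, dosed with compounds by pintool, and kept a further 17 hrs at 37C, 5% CO2 before CCF4-AM FRET detection of beta-lactamase.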
On the % scale 0 is the no-effect control and ±100 the full control effect.

CC[C@]1(O)C[C@@H]2CN(CCc3c([nH]c4ccccc34)[C@@](C(=O)OC)(c3cc4c(cc3OC)N(C)[C@H]3[C@@](O)(C(=O)OC)[C@H](OC(C)=O)[C@]5(CC)C=CCN6CC[C@]43[C@@H]65)C2)C1
active: Potency [4] 26.6 µM | Potency [6] 16.9 nM and 4.8 nM | Potency [11] 15.1 nM and 5.4 nM
inactive: Potency [1] | Potency [2] | Potency [3] | activity change, positive = activation ([5]; at 42.5 µM (top of the series)) -22% and -33.9% | Potency [7] | Potency [8] | Potency [9] | Potency [10] | Potency [12] | Potency [13] | Potency [14] | Potency [15] | Potency [16]

O=C(O)c1cn(-c2ccc(F)cc2)c2cc(N3CCNCC3)c(F)cc2c1=O
inactive: Potency [1] | Potency [2] | Potency [3] | Potency [17] | Potency [6] | Potency [7] | Potency [9] | Potency [18] | Potency [10] | max response [11] 4.85% and 19.5% | Potency [12] | Potency [13] | Potency [14] | Potency [15] | Potency [16]

CC(C)(c1ccccc1)c1ccc(Nc2ccc(C(C)(C)c3ccccc3)cc2)cc1
15.3 µM (active) and inactive: Potency [4]
inactive: Potency [1] | Potency [2] | Potency [3] | activity change, positive = activation ([5]; at 92.4 µM (top of the series)) -43.2% and -18.6% | Potency [6] | Potency [7] | Potency [8] | Potency [9] | Potency [18] | max response [11] -27.1% and -13.6% | Potency [12] | Potency [14] | Potency [15] | Potency [16]

O=C(Nc1ccccc1SSc1ccccc1NC(=O)c1ccccc1)c1ccccc1
inactive and 54.9 µM (active): Potency [14]
inactive: activity change, positive = activation ([5]; at 92.4 µM (top of the series)) -71.7% and -62.7% | Potency [7] | Potency [10] | Potency [12] | Potency [16]
inactive and 49 µM (active): Potency [17] | Potency [19]
active: Potency [1] 15.6 µM and 21.9 µM | Potency [2] 18 µM | Potency [4] 24.5 µM and 43.3 µM | Potency [15] 49 µM

CCN(CC)C(=O)Nc1ccc(OCC(O)CNC(C)(C)C)c(C(C)=O)c1 (stereo unspecified)
inactive: Potency [1] | Potency [20] | Potency [3] | Potency [4] | activity change, positive = activation ([5]; at 42.5 µM (top of the series)) -6.6% | Potency [17] | Potency [6] | Potency [7] | Potency [9] | Potency [18] | Potency [10] | max response [11] 1.66% | Potency [12] | Potency [13] | Potency [19] | Potency [15] | Potency [16]

CCOC(=O)C(C)C(C)=O (stereo unspecified)
inactive: Potency [1] | Potency [20] | Potency [3] | Potency [4] | activity change, positive = activation ([5]; at 92.4 µM (top of the series)) 5% | Potency [17] | Potency [6] | Potency [7] | Potency [8] | Potency [9] | Potency [10] | max response [11] -0.314% | Potency [12] | Potency [13] | Potency [15] | Potency [16]

COc1ccc(Cc2cnc(N)nc2N)cc1OC
inactive: Potency [1] | Potency [20] | Potency [3] | Potency [4] | activity change, positive = activation ([5]; at 42.5 µM (top of the series)) 4.01% | Potency [6] | Potency [7] | Potency [8] | Potency [9] | Potency [18] | Potency [10] | max response [11] 0.446% | Potency [12] | Potency [13] | Potency [14] | Potency [15] | Potency [16]

c1cc(C(c2ccc(OCC3CO3)cc2)C(c2ccc(OCC3CO3)cc2)c2ccc(OCC3CO3)cc2)ccc1OCC1CO1 (stereo unspecified)
inactive: Potency [1] | Potency [20] | Potency [4] | activity change, positive = activation ([5]; at 92.4 µM (top of the series)) -18.6% and 0.394% | Potency [17] | Potency [6] | Potency [7] | Potency [9] | Potency [18] | Potency [10] | max response [11] -1.63% | Potency [12] | Potency [13] | Potency [19] | Potency [14] | Potency [15] | Potency [16]

Cc1occc(=O)c1OC(=O)C(C)C
inactive: Potency [1] | Potency [20] | Potency [3] | Potency [4] | activity change, positive = activation ([5]; at 92.4 µM (top of the series)) 1.53% | Potency [17] | Potency [6] | Potency [7] | Potency [9] | Potency [18] | Potency [10] | max response [11] -0.202% | Potency [12] | Potency [13] | Potency [19] | Potency [14] | Potency [15] | Potency [16]

COc1ccc(CCN2CCC(Nc3nc4ccccc4n3Cc3ccc(F)cc3)CC2)cc1
active: Potency [1] 12.6 µM | Potency [3] 32.6 µM | Potency [4] 12.5 µM and 26.6 µM | Potency [6] 6.3 µM and 15.1 µM | Potency [9] 11.2 µM and 23.9 µM | Potency [18] 8.9 µM and 9.52 µM | Potency [10] 35.4 µM and 23.9 µM | Potency [11] 5.62 µM and 10.7 µM | Potency [12] 17.8 µM and 23.9 µM | Potency [13] 31.6 µM and 21.3 µM | Potency [19] 15.8 µM and 10.7 µM | Potency [15] 15.8 µM and 8.49 µM
inactive: activity change, positive = activation ([5]; at 42.5 µM (top of the series)) -69.8% | activity change, positive = activation ([5]; at 92.4 µM (top of the series)) -76.4% | Potency [7] | Potency [16]

Cc1c(O)cccc1C(=O)N[C@@H](CSc1ccccc1)[C@H](O)CN1C[C@H]2CCCC[C@H]2C[C@H]1C(=O)NC(C)(C)C
inactive: activity change, positive = activation ([5]; at 42.5 µM (top of the series)) -54.6% | activity change, positive = activation ([5]; at 92.4 µM (top of the series)) -64.1% | Potency [7] | Potency [9] | Potency [10] | Potency [12] | Potency [14] | Potency [16]
active: Potency [3] 49.2 µM | Potency [4] 15 µM and 18.8 µM | Potency [6] 19 µM | Potency [11] 13.4 µM | Potency [15] 42.5 µM and 10.7 µM
12 µM (active) and inactive: Potency [1]
